PubChem BioAssay (EPA / NIEHS)
Active and inactive are the calls of the source. Rule for the calls: active = hit-call score of the fitted dose curve at least 0.9, where 1 is the maximum; inactive = score below 0.9.

Tests used:
Details in all cases: mRNA level, 48 h; actives raise or lower the signal
[1] = read-out: Lipoprotein lipase (LPL), LPL (gene 4023); experiment: LTEA_HepaRG_LPL: Life Technologies and Expression Analysis (LTEA) Assay for Lipoprotein lipase (LPL) using HepaRG (AID 2283515)
Method in brief: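 Differentiated HepaRG cells, plated 48 h, then exposed 48 h in serum-free induction medium to 8 concentrations (top 100 uM, half-log steps) in 0.5% DMSO, duplicate. LPL mRNA measured by qRT-PCR, normalized to ACTB, GAPDH and POLR2A.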

[2] = read-out: MicroRNA 122 (MIR122), gene 406906; experiment: LTEA_HepaRG_MIR122: Life Technologies and Expression Analysis (LTEA) Assay for MicroRNA 122 (MIR122) using HepaRG (AID 2283516); note: the transcript read is the microRNA miR-122
Method in brief: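 Differentiated human HepaRG cells in serum-free induction medium exposed 48 h to 8 half-log concentrations from 100 uM in 0.5% DMSO, duplicate. MIR122 quantified by Fluidigm TaqMan qRT-PCR, normalised to ACTB, GAPDH, POLR2A; fold change fitted bidirectionally versus DMSO.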

[3] = read-out: matrix metalloproteinase-10 (MMP10), MMP10 (gene 4319); experiment: LTEA_HepaRG_MMP10: Life Technologies and Expression Analysis (LTEA) Assay for matrix metalloproteinase-10 (MMP10) using HepaRG (AID 2283517)
Method in brief: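 Differentiated HepaRG cells in serum-free induction medium exposed 48 h in duplicate to 8-point half-log series up to 100 uM in 0.5% DMSO. mRNA quantified by qRT-PCR, normalised to ACTB, GAPDH, POLR2A; bidirectional fit versus DMSO.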

MYC, MYC (gene 4609) = experiment: LTEA_HepaRG_MYC: Life Technologies and Expression Analysis (LTEA) Assay for MYC using HepaRG (AID 2283518)
Method in brief: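 Expression changes were scored by TaqMan qRT-PCR with ACTB, GAPDH and POLR2A normalization. Cultures in serum-free induction medium received duplicate 8-point concentration series, highest 100 uM, for 48 h; DMSO (0.5%) served as baseline.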

[4] = read-out: matrix metalloproteinase-3 (MMP3), MMP3 (gene 4314); experiment: LTEA_HepaRG_MMP3: Life Technologies and Expression Analysis (LTEA) Assay for matrix metalloproteinase-3 (MMP3) using HepaRG (AID 2283519)
Method in brief: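 HepaRG cells (~100,000/well) in serum-free induction medium were dosed in duplicate for 48 h with an 8-point half-log series from 100 uM, 0.5% DMSO. MMP3 mRNA was quantified by Fluidigm TaqMan qRT-PCR, normalized to three housekeeping genes.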

[5] = read-out: Paternally Expressed 10 (PEG10), PEG10 (gene 23089); experiment: LTEA_HepaRG_PEG10: Life Technologies and Expression Analysis (LTEA) Assay for Paternally Expressed 10 (PEG10) using HepaRG (AID 2283520)
Method in brief: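 Differentiated HepaRG cells exposed 48 h in serum-free induction medium to eight half-log concentrations topping at 100 uM, 0.5% DMSO, in duplicate. PEG10 mRNA quantified by TaqMan qRT-PCR, normalized to ACTB, GAPDH and POLR2A; bidirectional fit versus DMSO.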

[6] = read-out: Protein phosphatase 2A (PPP2R4), PTPA (gene 5524); experiment: LTEA_HepaRG_PPP2R4: Life Technologies and Expression Analysis (LTEA) Assay for Protein phosphatase 2A (PPP2R4) using HepaRG (AID 2283522)
Method in brief: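 Differentiated human HepaRG cells in serum-free induction medium were exposed 48 h to 8 concentrations (top 100 µM, half-log steps, duplicate) in 0.5% DMSO. PPP2R4 mRNA was measured by TaqMan qRT-PCR, normalised to ACTB, GAPDH and POLR2A, and fitted bidirectionally versus DMSO.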

[7] = read-out: solute carrier (SLC22A1), SLC22A1 (gene 6580); experiment: LTEA_HepaRG_SLC22A1: Life Technologies and Expression Analysis (LTEA) Assay for solute carrier (SLC22A1) using HepaRG (AID 2283524)
Method in brief: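 Differentiated human HepaRG cells in serum-free induction medium, exposed 48 h in duplicate to 8-point half-log series from 100 µM top in 0.5% DMSO. SLC22A1 mRNA by TaqMan qRT-PCR normalized to ACTB, GAPDH, POLR2A; bidirectional fit versus DMSO.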

[8] = read-out: Phosphatase and tensin (PTEN), PTEN (gene 5728); experiment: LTEA_HepaRG_PTEN: Life Technologies and Expression Analysis (LTEA) Assay for Phosphatase and tensin (PTEN) using HepaRG (AID 2283523)
Method in brief: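 HepaRG cells, 48 h after plating, exposed in duplicate for 48 h in serum-free induction medium to 8 half-log concentrations up to 100 uM (0.5% DMSO). PTEN mRNA by qRT-PCR, normalized to ACTB, GAPDH, POLR2A; bidirectional fit versus DMSO.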

[9] = read-out: Nuclear factor NF-kappa-B p105 subunit (Homo sapiens) (UniProt P19838); experiment: LTEA_HepaRG_NFKB1: Life Technologies and Expression Analysis (LTEA) Assay for Nuclear Factor Kappa B Subunit 1 (NFKB1) using HepaRG (AID 2283521);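 note: TaqMan qRT-PCR transcript normalised to ACTB GAPDH and POLR2A housekeeping genes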
Method in brief: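 HepaRG, 48 h exposure; 8-pt half-log series from 100 uM in 0.5% DMSO; duplicates. Readout: NFKB1 mRNA by qRT-PCR (Fluidigm arrays), housekeeping-normalized. Gain/loss fit vs DMSO baseline.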

Measured: AC50

Chain of Nuclear factor NF-kappa-B p105 subunit (Homo sapiens) (P19838 whole entry, looked up): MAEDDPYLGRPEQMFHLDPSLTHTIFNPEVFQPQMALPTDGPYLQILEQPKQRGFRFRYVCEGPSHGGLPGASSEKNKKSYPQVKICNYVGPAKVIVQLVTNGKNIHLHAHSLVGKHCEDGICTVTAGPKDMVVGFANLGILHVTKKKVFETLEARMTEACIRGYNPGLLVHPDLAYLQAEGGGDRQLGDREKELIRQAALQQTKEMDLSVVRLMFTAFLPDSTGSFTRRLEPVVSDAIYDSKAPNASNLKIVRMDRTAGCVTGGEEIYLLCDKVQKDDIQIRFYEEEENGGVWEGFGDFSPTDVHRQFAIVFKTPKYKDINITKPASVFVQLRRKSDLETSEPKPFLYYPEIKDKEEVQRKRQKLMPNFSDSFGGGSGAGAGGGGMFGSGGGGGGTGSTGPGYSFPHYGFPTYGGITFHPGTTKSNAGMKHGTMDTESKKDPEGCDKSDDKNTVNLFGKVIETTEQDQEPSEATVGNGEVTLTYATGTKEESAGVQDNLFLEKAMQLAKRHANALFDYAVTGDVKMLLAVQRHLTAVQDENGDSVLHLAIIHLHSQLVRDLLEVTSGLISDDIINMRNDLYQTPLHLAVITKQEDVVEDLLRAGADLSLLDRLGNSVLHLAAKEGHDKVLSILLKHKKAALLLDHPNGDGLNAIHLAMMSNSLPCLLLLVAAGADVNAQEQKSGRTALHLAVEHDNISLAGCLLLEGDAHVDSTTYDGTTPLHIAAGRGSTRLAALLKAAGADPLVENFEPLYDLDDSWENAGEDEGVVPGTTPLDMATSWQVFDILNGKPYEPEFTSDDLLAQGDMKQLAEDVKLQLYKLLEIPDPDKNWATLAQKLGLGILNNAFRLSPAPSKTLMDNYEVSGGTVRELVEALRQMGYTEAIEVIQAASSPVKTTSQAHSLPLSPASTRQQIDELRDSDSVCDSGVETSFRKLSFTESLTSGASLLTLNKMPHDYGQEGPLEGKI

Nc1ccc(-c2ccc(N)cc2)cc1
active: [5] 2.2 µM
not listed: [8] | [9]
inactive: all other assays above

Cc1ccccc1O
not listed: [8] | [9]
inactive: all other assays above

COc1ccc(O)c(C(C)(C)C)c1
not listed: [7] | [8] | [9]
inactive: all other assays above

Cc1cccc(C)c1N
not listed: [9]
inactive: all other assays above

Cc1cc2c3c(c1)C(c1ccccc1)=N[C@@H](NC(=O)c1ccncc1)C(=O)N3CC2
active: [1] 21.1 µM | [7] 50 µM
not listed: [8] | [9]
inactive: all other assays above

CCCCCCCCCC[N+](C)(C)CCCCCCCCCC
active: [1] 88.7 µM | [4] 94 µM | [5] 50 µM | [7] 61.5 µM
not listed: [8]
inactive: all other assays above

N#Cc1ccc(N(CC(N)=O)CC(F)(F)F)cc1C(F)(F)F
active: [5] 10.5 µM
not listed: [9]
inactive: all other assays above

CCC(=O)O[C@H]1CC[C@H]2[C@@H]3CCC4=CC(=O)CC[C@]4(C)[C@H]3CC[C@]12C
active: [4] 50 µM | [5] 13.3 µM
not listed: [9]
inactive: all other assays above

Cc1cc(-c2ccc(N)c(C)c2)ccc1N
active: [1] 50 µM | [5] 33.7 µM | [7] 50 µM
not listed: [9]
inactive: all other assays above

Clc1ccc(C(Cl)(Cl)Cl)cc1
not listed: [9]
inactive: all other assays above

ClC(Cl)=C(c1ccc(Cl)cc1)c1ccc(Cl)cc1
not listed: [9]
inactive: all other assays above

CCC(C)(c1ccc(O)cc1)c1ccc(O)cc1
active: [5] 80.3 µM
not listed: [8] | [9]
inactive: all other assays above

CCCCCCCCCc1ccc(O)cc1
not listed: [8]
inactive: all other assays above

CC(C)C(=O)OCC(C)(C)C(OC(=O)C(C)C)C(C)C (centres undefined)
not listed: [9]
inactive: all other assays above

O=C(O)C(F)(F)C(F)(F)C(F)(F)C(F)(F)C(F)(F)C(F)(F)C(F)(F)C(F)(F)F
inactive: [4] | [5] | [6] | [8]
active: [1] 79.5 µM | [2] 74.4 µM | [3] 76.9 µM | MYC, MYC (gene 4609) 78.7 µM | [7] 86.1 µM

O=S(=O)(O)C(F)(F)C(F)(F)C(F)(F)C(F)(F)C(F)(F)C(F)(F)F
not listed: [8] | [9]
inactive: all other assays above

CC(C)(c1ccccc1)c1ccc(O)cc1
active: [5] 84.7 µM | [7] 50 µM
not listed: [9]
inactive: all other assays above

ClC1=C(Cl)[C@]2(Cl)[C@@H]3[C@H]4C[C@H]([C@@H]5O[C@H]45)[C@@H]3[C@@]1(Cl)C2(Cl)Cl
active: [2] 31.6 µM | MYC, MYC (gene 4609) 11 µM | [7] 31.7 µM
not listed: [9]
inactive: all other assays above

Cc1ccccc1[N+](=O)[O-]
not listed: [9]
inactive: all other assays above

Oc1ccc(Cl)cc1Cl
not listed: [8] | [9]
inactive: all other assays above

O=NN(c1ccccc1)c1ccccc1
active: [4] 80.6 µM
not listed: [9]
inactive: all other assays above

Oc1ccc(C(c2ccc(O)cc2)(C(F)(F)F)C(F)(F)F)cc1
inactive: [2] | [5] | [9] | [8]
active: [1] 79.3 µM | [3] 82.7 µM | MYC, MYC (gene 4609) 77.5 µM | [4] 76.6 µM | [6] 89 µM | [7] 71.9 µM

C=CC(=O)NCNC(=O)C=C
active: [7] 30.6 µM
inactive: all other assays above

CCOC(=O)C(O)(c1ccc(Cl)cc1)c1ccc(Cl)cc1
active: [1] 9.14 µM
not listed: [9]
inactive: all other assays above

Cc1ccc(O)c(C)c1
not listed: [9]
inactive: all other assays above

Oc1c(Cl)c(Cl)c(Cl)c(Cl)c1Cl
active: [1] 5.08 µM | [2] 3.65 µM | [3] 25.5 µM | MYC, MYC (gene 4609) 16.1 µM | [4] 6.02 µM | [5] 2.11 µM | [6] 2.22 µM | [8] 6.88 µM | [7] 3.31 µM

C1CC2OC2CC1C1CO1 (centres undefined)
not listed: [9]
inactive: all other assays above

O=C(N[C@H]1CN2CCC1CC2)c1cc2ccoc2cn1
not listed: [9]
inactive: all other assays above

CC(C)(O)C(=O)Nc1ccc([N+](=O)[O-])c(C(F)(F)F)c1
active: MYC, MYC (gene 4609) 0.0308 µM | [4] 0.0298 µM | [5] 25 µM | [6] 0.0226 µM
not listed: [9]
inactive: all other assays above

O=C(O)C(F)(F)C(F)(F)C(F)(F)C(F)(F)C(F)(F)C(F)(F)C(F)(F)C(F)(F)C(F)(F)F
active: [1] 89.2 µM | [2] 63.1 µM | [3] 37.1 µM | MYC, MYC (gene 4609) 22.8 µM | [5] 12.1 µM | [6] 88.9 µM | [8] 82.2 µM | [7] 41.2 µM
inactive: [4]
